PubChem BioAssay (Tox21)
Inconclusive results are not listed. A call without a number means that no potency is given here. Values without a mark were called inactive. Active and inactive are the calls of the source. Calls follow the shape of the dose curve; as a rule, active = well fitted cell-killing curve with a large enough effect in the repeat runs; inconclusive = weak or mixed curves, or effect the other way; inactive = flat fitted curve, though single readings scatter.

Test: qHTS assay to identify small molecule agonists of the estrogen receptor beta (ER-beta) signaling pathway - cell viability counter screen (AID 1259380); also: nearly all actives have a fitted effect of over 30% in size
Details: ER-beta-bla HEK293T viability, CellTiter-Glo luminescence, 16 h; series mostly up to 92.4 µM
Description: National Center for Advancing Translational Sciences [NCATS]
NIH Chemical Genomics Center [NCGC]
U.S. Environmental Protection Agency [EPA]
National Institutes of Environmental Health Sciences [NIEHS]
National Toxicology Program [NTP]
U.S. Food and Drug Administration [FDA]
Estrogen receptor (ER), a nuclear hormone receptor, plays an important role in development, metabolic homeostasis and reproduction. Two subtypes of ER, ER-alpha and ER-beta, have similar expression patterns with some uniqueness in both types. Endocrine disrupting chemicals (EDCs) and their interactions with steroid hormone receptors like ER causes disruption of normal endocrine function. To identify the compounds that activate ER signaling, an ER beta-UAS-bla GripTite cell line (Life Technologies, Madison, WI, USA) containing a beta-lactamase reporter gene under the control of an UAS response element was used to screen Tox21 10K compound library. The cytotoxicity of the Tox21 compound library against the ER-beta-bla cell line was tested in parallel by measuring the cell viability using CellTiter-Glo assay in the same wells.
Tox21 Assay Protocol Summary:
ER-beta-UAS-bla HEK293T cells were dispensed at 2,000 cells/5 uL of assay medium containing 2% charcoal stripped FBS per well into black wall/clear-bottom 1536-well plates using a Multidrop Combi (ThermoFisher Scientific, Waltham, MA) dispenser. After the assay plates were incubated at a 37C and 5% CO2 for 6 hr, 23 nL of compounds dissolved in DMSO, positive controls or DMSO only was transferred to the assay plate by a Pintool station (Kalypsys, San Diego, CA). The plates were incubated at 37C and 5% CO2 for 16 hr. Then 1 uL of LiveBLAzerTM B/G FRET substrate was added using a BioRAPTR FRD (Flying Reagent Dispenser, Aurora Discovery, San Diego, CA) and then the plates were incubated at room temperature for 2 hours, and fluorescence intensity was measured by an Envision plate reader (PerkinElmer, Shelton, CT). For cell viability readout that measures cytotoxicity, 4 uL/well of CellTiter-Glo reagent was added into the assay plates using a FRD. After 30 min incubation at room temperature, the luminescence intensity in the plates was measured using a ViewLux (PerkinElmer) plate reader.
Potency is read from the fitted curve at half-maximal effect.

SMILES | Potency | activity change, negative = cytotoxicity
O=C(O)COCC(=O)O | inactive | –
Cc1c(Cl)cccc1[N+](=O)[O-] | inactive | –
C=CC(=O)OCCCCCCCCCC | inactive | –
Clc1ccccc1-c1nc(-c2ccncc2)no1 | inactive | –
O=P(c1ccccc1)(c1ccccc1)c1ccccc1 | inactive | –
Cc1c(N=C=O)cccc1N=C=O | inactive | –
CCOC(=O)CC(O)(CC(=O)OCC)C(=O)OCC | inactive | –
O=C(O)c1ccncc1 | inactive | –
C=CC(C)(O)CC/C=C(/C)CCC=C(C)C (stereo not given) | inactive | –
O=C(OCCOCCOCCOC(=O)c1ccccc1)c1ccccc1 | inactive | –
CCOc1ccc2c(c1)C(C)CC(C)(C)N2 (stereo not given) | inactive | –
Cc1cc(C)c(C)c(O)c1 | inactive | –
CC(=O)Nc1ccn(C2COC(COC(=O)c3ccccc3)O2)c(=O)n1 (stereo not given) | inactive | –
CCCCCCCCCCCCSCCOCCO | inactive | –
Oc1ccc(CCNCCCCCCNCCc2ccccc2)cc1O | inactive | –
C(/C=C/C=C/Nc1ccccc1)=Nc1ccccc1 | inactive | –
CCOC(C)OCC | inactive | –
CC(=O)Nc1cccc(N)c1 | inactive | –
CCN(CC)CC(=O)OCC(=O)[C@@]1(O)CC[C@H]2[C@@H]3CCC4=CC(=O)CC[C@]4(C)[C@H]3[C@@H](O)C[C@@]21C | inactive | –
Cc1cc(SC2=C(O)C[C@@](CCc3ccc(N)cc3)(C(C)C)OC2=O)c(C(C)(C)C)cc1CO | inactive | –

SMILES | Potency | activity change, negative = cytotoxicity
CCC(CC)C(=O)O | inactive | –
CCCCCCCCCCCCCCCCC(=O)O | inactive | –
CCCOC(C)=O | inactive | –
O=C(c1ccco1)N1CCNCC1 | inactive | –
CCCCCCCCCCCC(=O)OCC | inactive | –
CNc1ccccc1 | inactive | –
Cc1nc(C)c(C)nc1C | inactive | –
CC(=O)c1ccc(Cl)c(Cl)c1Cl | inactive | –
O=c1[nH]nc(-c2ccc([N+](=O)[O-])o2)o1 | inactive | –
CC(C)(C(=O)O)c1ccc(C(O)CCCN2CCC(C(O)(c3ccccc3)c3ccccc3)CC2)cc1 (stereo not given) | inactive | –
CC(C)(Cc1c[nH]c2ccccc12)NCC(O)COc1ccccc1C#N (stereo not given) | 29.8 µM (active) | –
CC1(COc2ccc(CC3SC(=O)NC3=O)cc2)CCCCC1 (stereo not given) | 10.6 µM (active) | –
CCC(=O)O[C@@H]1C[C@H]2CC[C@]1(C)C2(C)C | inactive | –
O=C1C=CCCC1 | inactive | –
O=C1OC(=O)C2CC=CCC12 (stereo not given) | inactive | –
CCC(C(=O)O)c1ccc(N2Cc3ccccc3C2=O)cc1 (stereo not given) | inactive | –
CC(=O)c1cccnc1 | inactive | –
CCCCCCCCCCCCCCCCCCCl | – | 2.61% [at 8.39 µM]
CCCC1CCCC(=O)O1 (stereo not given) | inactive | –
O=C(O)CNc1ccccc1 | inactive | –
